# Hits are enriched below; roughly 6.3% of the tested compounds scored in any of these assays.
# ATXN2 expr inh – Primary qHTS for Inhibitors of ATXN expression | HEK-293 ATXN2-luciferase reporter, luminescence, 24 h | Potency, µM (highest dose often 57 µM), hits mostly inhibitors | AID 1745845, 2022 | hit rate 0.72% among 360,000; further: nearly all actives have a fitted effect of over 55% in size
#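 ATXN2-luciferase reporter cells (luciferase flanked by upstream and downstream ATXN2 gene portions) were treated 24 h at 37 °C with compounds at up to 57 uM. SteadyGlo luminescence gave expression; GF-AFC fluorescence gave viability.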
# VP16 counter – VP16 counterscreen qHTS for inhibitors of ROR gamma transcriptional activity; Potency, µM (series often up to 53.6 µM), most hits filed as inhibitors; hit rate 3.5% among 310,000; Drosophila S2 Gal4-VP16 UAS-luciferase, luminescence, 20 h;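 further: Gal4-VP16 expression switched on by copper sulfate through the metallothionein promoter; nearly all actives have a fitted effect of over 50% in size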
# RORg inh – qHTS for inhibitors of ROR gamma transcriptional activity | Nuclear receptor ROR-gamma (Mus musculus), P51450 | Drosophila S2 Gal4-RORgamma UAS-luciferase reporter, 20 h | Potency, µM (titrated, usually from 53.6 µM), usual class: inhibitors | hit rate 5.4% among 310,000; further: nearly all actives have a fitted effect of over 60% in size
# Target sequence (P51450 whole entry, looked up, the tested form may be a part): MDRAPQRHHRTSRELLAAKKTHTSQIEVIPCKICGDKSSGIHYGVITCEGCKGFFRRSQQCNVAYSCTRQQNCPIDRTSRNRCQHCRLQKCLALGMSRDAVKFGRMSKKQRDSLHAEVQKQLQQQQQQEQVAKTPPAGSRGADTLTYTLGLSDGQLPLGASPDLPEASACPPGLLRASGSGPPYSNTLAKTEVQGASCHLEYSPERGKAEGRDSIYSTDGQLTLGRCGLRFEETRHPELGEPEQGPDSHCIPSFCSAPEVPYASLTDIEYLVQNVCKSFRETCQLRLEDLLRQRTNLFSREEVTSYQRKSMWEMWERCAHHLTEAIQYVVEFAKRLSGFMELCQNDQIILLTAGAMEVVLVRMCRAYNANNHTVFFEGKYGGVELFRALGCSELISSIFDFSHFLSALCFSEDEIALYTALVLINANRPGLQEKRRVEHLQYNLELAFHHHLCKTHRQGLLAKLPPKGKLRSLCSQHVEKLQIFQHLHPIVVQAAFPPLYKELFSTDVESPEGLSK
#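 Luminescence from a UAS-regulated Photinus luciferase reporter in stably transfected Drosophila Schneider cells is measured; decreased signal marks ROR gamma inhibition. Fusion expression is induced by 700 uM copper sulfate for 20 hr.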
# ATXN viability – Viability Counterscreen for Primary qHTS for Inhibitors of ATXN expression; AID 651635, 2014; hit rate 0.49% among 400,000; Potency, µM (titrated, usually from 56.7 µM), actives largely listed as cytotoxic; S2 cells (HEK-293 line with an ATXN2-luciferase reporter) viability, CellTiter-Fluor protease fluorescence, 24 h; further: nearly all actives have a fitted effect of over 40% in size
# TGFb SMAD3 inh – qHTS for Inhibitors of TGF-b. hit rate 1.2% among 410,000. Potency, µM (top dose mostly 46.1 µM), actives largely listed as inhibitors. HepG2 CAGA-GFP TGF-b/SMAD3 reporter, GFP fluorescence, 18 h; TGF-beta stimulated, 500 pg/mL final; further: nearly all actives have a fitted effect of over 65% in size
#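 Smad-responsive CAGA-GFP expression was quantified in HEPG2 cells exposed to compounds and 500 pg/mL final TGF-beta for 18 h at 37 degrees C; unstimulated wells defined full inhibition.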
# HepG2 tox – qHTS for Inhibitors of TGF-b: Cytotox Counterscreen; HepG2 CAGA-GFP viability, ATP luminescence, 18 h; Potency, µM (top dose mostly 46.1 µM), usual class: cytotoxic; hit rate 0.76% among 410,000
#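 CellTiter-Glo luminescence gave cytotoxicity after 18 hours at 37 degrees C. The cells were HepG2 CAGA-GFP in 1% FBS DMEM, stimulated with 500 pg/mL TGF-beta after compound addition. %Activity was normalised to no-cell wells (complete cell-killing) and DMSO (no toxicity), and curves were fitted and classified.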
# A number is an active result; – = inactive; ? = inconclusive; · = no result shown; [ ] = dose if it differs, or a comment. The call rests on the fitted dose curve; in most records, active means well fitted curve in the direction sought with a large enough effect; inconclusive means small, poorly fitted or top-dose-only effect, or another doubt; inactive means no such curve, though single readings can be large; an effect the other way counts as inactive or inconclusive.
SMILES,ATXN2 expr inh,VP16 counter,RORg inh,ATXN viability,TGFb SMAD3 inh,HepG2 tox
Fc1ccc(/C=N/Nc2nc3ccccc3[nH]2)cc1F,–,?,7.94µM,–,–,–
Cc1cc(Nc2ccc(Cl)cc2)nc(NCc2ccccc2)n1,?,?,?,?,?,11.2µM
Cc1c(Cl)cccc1NC(=S)NCCc1ccc(F)cc1,–,3.5µM,4.5µM,–,?,–
Cc1ccc(C)c(OCc2cc(C(=O)N(C)Cc3nccn3C)no2)c1,–,–,–,–,–,–
CCN(CC)CCN,–,·,·,–,·,·
CCC[C@@H]1C[C@@]1(CCC)[C@@H](NP(=O)(c1ccccc1)c1ccccc1)c1ccc(C(=O)OC)cc1,?,?,?,?,11.2µM,14.1µM
Cc1cc(C)nc(Nc2ncc(O)n2-c2ccc(C)c(C)c2)n1,–,–,–,–,–,–
CCCN(C(=O)Cn1cnc2onc(-c3ccc(F)cc3)c2c1=O)c1cccc(Cl)c1,–,·,·,–,–,–
O=C(Nc1ccccc1)N1CCC2(CC1)CCN(C(=O)c1ccncc1)CC2,·,–,–,·,·,·
O=C(c1ccc([N+](=O)[O-])cc1)N(Cc1cccs1)C1CCS(=O)(=O)C1 (stereo not drawn),–,–,–,–,–,–
Cc1c(C(=O)N/N=C/c2ccc(Cl)cc2)[nH]c2ccc(Cl)cc12,·,11µM,11µM,?,2µM,10µM
COc1ccccc1NC(=S)N(CCN1CCCCCC1)Cc1cccs1,–,–[10 µM],14µM,–,–,–
OC1(c2cccnc2)CCN(Cc2ccc3c(c2)CN(Cc2cc(F)ccc2F)CCO3)CC1,·,·,·,–,·,·
CCOC(=O)c1c(NC(=O)/C=C/C(=O)O)sc(C)c1-c1ccc(F)cc1,?,–,?,–,?,–
COc1ccc(Nc2nc3cc(Cl)c(Cl)cc3n3cnnc23)cc1Cl,–,·,·,–,–,–
COc1ccc(-c2cccc(NS(=O)(=O)c3cc(C)c(Cl)cc3C)c2)nn1,–,·,·,–,?,11µM
CSc1cccc(-c2nnc(NC(=O)c3ccc4c(c3)OCCO4)o2)c1,·,·,·,·,–,–
Cn1c(=S)c2[nH]c(SCCN)nc2n(C)c1=O,–,·,·,–,–,–
CCc1ccc(C2(O)CC(C(F)(F)F)=NN2C(=O)Cc2ccc([N+](=O)[O-])cc2)cc1 (stereo not drawn),–,–,?,–,?,–
CCOC(=O)C1=C(CC)OC(N)=C(C#N)C1c1ccc(OC)c(OC)c1OC (stereo not drawn),–,–,–,–,?,–
CCn1c(CCNC(=O)c2ccc(Cl)cc2Cl)n[nH]c1=S,–,–,?,–,–,–
Fc1ccccc1NC(=S)NCCc1ccccc1,–,?,6.31µM,–,–,–
Cc1ccccc1CNC(=O)C1CCCCN1S(=O)(=O)c1ccc(F)cc1 (stereo not drawn),–,·,·,–,–,–
CCN1CCN(Cc2ccc(NC(=O)c3cc(NC(=O)c4ccc5n[nH]nc5c4)cc(OC)c3)cc2C(F)(F)F)CC1,–,–,–,–,?,–
CCCCNC(=O)C1(C)CCN1C(=O)c1ccc(OC)c(C(F)(F)F)c1 (stereo not drawn),–,·,·,–,–,–
SMILES,ATXN2 expr inh,VP16 counter,RORg inh,ATXN viability,TGFb SMAD3 inh,HepG2 tox
Cc1[nH]c2ccc(-c3n[nH]c(=S)n3C)cc2c1C,–,?,11µM,–,–,–
CCOC(=O)c1ccc(NC(=O)c2nc[nH]c2C(=O)N[C@@H](CC(C)C)C(=O)OCc2ccccc2)cc1,–,?,1.1µM,–,?,–
COC(=O)CCSCc1cn2cc(Cl)ccc2n1,–,?,6.3µM,–,–,–
CCOc1ccccc1N1CN(CC)CNC1=S,–,–,?,–,–,–
Cc1ccc2c(Cl)cc(Cl)c(OCC(=O)Nc3cccc(S(=O)(=O)N(C)C)c3)c2n1,–,10µM,5µM,–,–,–
OC(CNCCNc1ncccc1C(F)(F)F)Cn1ccc2ccccc21 (stereo not drawn),·,–,–,–,?,16µM
O=C(Nc1cccc(Cl)c1N1CCOCC1)c1ccc(Br)o1,–,–,–,?,–,–
COc1ccc(-c2noc(-c3ccc(NC(C)c4ccccc4)c([N+](=O)[O-])c3)n2)cc1OC (stereo not drawn),–,·,·,–,–,–
COc1cc(SC#N)ccc1N=Cc1c(C)[nH]n(-c2ccc(Cl)cc2)c1=O,–,5.6µM,5.6µM,?,–,–
Cc1nc2ccccc2n1C1CC(=O)N(Cc2ccccc2)C1=O (stereo not drawn),·,6.3µM,–,·,–,–
COc1ccc(C(=O)NCCN2Cc3ccccc3OC(c3ccsc3)C2)c(OC)n1 (stereo not drawn),·,·,·,–,·,·
Cc1cc(C(=O)CN2C(=O)c3ccccc3S2(=O)=O)c(C)n1C(C)C,5.01µM,·,·,–,–,–
CCOC(=O)/C=C/C(=O)OCC(=O)N1CCN(C(=O)c2ccco2)CC1,–,?,11.2µM,–,–,–
O=C(CCOc1ccccc1)Nc1nnc(-c2ccc3c(c2)OCCO3)o1,–,20µM,8.9µM,–,–,–
Nc1ccc(Br)cc1C(=O)O,–,1.41µM,2.82µM,–,–,–
Cc1ccc(/C=C/C(=O)c2ccc(O)cc2)cc1,–,7.08µM,2µM,–,?,–
CCc1ccc2[nH]c(=O)c(CN(Cc3cccs3)Cc3nnnn3Cc3ccccc3)cc2c1,·,·,·,·,?,–
Fc1ccccc1/C=N/NC(=S)Nc1ccc(Cl)cc1Cl,–,1.26µM,0.631µM,?,–,–
CN(C)c1ccc(C=c2c3ccccc3n3c2cc(-c2ccccc2)[n+]3C)cc1,?,·,·,5.97µM,?,7.94µM
CN(C)CCNC(=O)c1cccc2nc3cccc(F)c3nc12,8.9µM,·,·,?,?,–
COc1cccc(C(=O)Nc2ccc(-c3nc4ccccc4o3)c(O)c2)c1,–,7.1µM,5µM,–,–,–
COCCn1c(=S)[nH]c2ccc(N(C)C)cc2c1=O,–,?,16µM,–,–,–
COc1cccc(-c2cnc(C(O)c3cc(C)cc(C)c3)[nH]2)c1 (stereo not drawn),–,·,·,–,–,–
CCCCNc1nc(=S)[nH]c2cc(OC)c(OC)cc12,–,7.9µM,7.9µM,–,–,–
O=C(Nc1nccs1)c1ccc([N+](=O)[O-])cc1Cl,·,?,11.2µM,–,–,–
Cc1ccc(Cl)cc1NC(=O)Nc1cccs1,–[11.3 µM],–,14µM,–,?,–
Cc1cccnc1Nc1nc(-c2ccc(O)c(O)c2)cs1,–,7.1µM,–,?,?,–
C/C(=N/Oc1nc(C)cc(C)n1)c1ccc(Br)cc1,–,?,?,–,–,–
